The supplement of paper PMC10849652
About 7,900 targets were measured; listed, in parts, are those with a hit and a random draw of the rest. About 0.6% of all pairs of compound and target were hits.

compound: CN1CC[C@H](c2c(O)cc(O)c3c(=O)cc(-c4ccccc4Cl)oc23)[C@H](O)C1 [alvocidib]; experiment: log2 fold change, soluble protein after heating vs DMSO (PISA); higher = thermal stabilisation; K562 cells, 10 uM, 30 min; active = over 0.2 and 3.5 SD of the protein, either way, in both replicates (recomputed)
How it was run: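 K562 cells at 2×10^6 cells/mL were treated with 10 μM compound for 30 min. Aliquots were heated for 3 min across 48°C-58°C, pooled, and extracted in PBS with 0.5% NP-40 at 4°C; soluble protein was the supernatant after 21,000xg for 90 min. Soluble protein was quantified by TMTpro 16plex LC-MS/MS with channel sums equalised, and reported as log2 fold change in thermal stability against DMSO controls, with values from duplicates.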

Sequence of UniProt Q8IWZ8 (Q8IWZ8 whole entry, looked up): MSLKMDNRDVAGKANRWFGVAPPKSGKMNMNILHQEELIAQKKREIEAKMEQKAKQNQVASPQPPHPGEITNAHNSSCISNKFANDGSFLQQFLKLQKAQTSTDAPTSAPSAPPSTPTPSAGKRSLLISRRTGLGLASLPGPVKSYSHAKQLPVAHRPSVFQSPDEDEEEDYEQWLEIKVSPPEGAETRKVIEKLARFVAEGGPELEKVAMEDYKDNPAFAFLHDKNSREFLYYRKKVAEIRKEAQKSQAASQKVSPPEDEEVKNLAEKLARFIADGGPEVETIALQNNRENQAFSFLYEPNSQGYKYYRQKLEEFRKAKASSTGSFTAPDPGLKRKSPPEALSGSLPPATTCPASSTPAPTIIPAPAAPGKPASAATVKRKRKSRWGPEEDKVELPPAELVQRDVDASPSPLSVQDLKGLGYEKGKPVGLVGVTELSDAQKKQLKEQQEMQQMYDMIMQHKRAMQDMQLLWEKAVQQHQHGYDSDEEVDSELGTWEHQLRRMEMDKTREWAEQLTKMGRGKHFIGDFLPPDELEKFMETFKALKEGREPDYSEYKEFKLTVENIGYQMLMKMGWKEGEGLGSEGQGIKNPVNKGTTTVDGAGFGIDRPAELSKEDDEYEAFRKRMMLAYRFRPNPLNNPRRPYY
Sequence of UniProt Q92844 (Q92844 whole entry, looked up): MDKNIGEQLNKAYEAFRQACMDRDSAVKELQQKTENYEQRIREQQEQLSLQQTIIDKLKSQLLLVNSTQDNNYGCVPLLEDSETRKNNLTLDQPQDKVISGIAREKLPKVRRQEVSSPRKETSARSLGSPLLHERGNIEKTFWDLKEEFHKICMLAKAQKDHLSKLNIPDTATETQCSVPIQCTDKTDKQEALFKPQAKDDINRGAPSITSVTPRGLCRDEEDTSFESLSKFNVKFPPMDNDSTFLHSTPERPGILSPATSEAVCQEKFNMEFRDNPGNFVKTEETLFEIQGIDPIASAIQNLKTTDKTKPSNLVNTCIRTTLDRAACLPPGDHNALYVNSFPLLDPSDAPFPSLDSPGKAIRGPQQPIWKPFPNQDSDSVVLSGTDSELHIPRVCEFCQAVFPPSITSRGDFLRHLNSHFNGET
Sequence of UniProt Q9Y5W9 (Q9Y5W9 whole entry, looked up): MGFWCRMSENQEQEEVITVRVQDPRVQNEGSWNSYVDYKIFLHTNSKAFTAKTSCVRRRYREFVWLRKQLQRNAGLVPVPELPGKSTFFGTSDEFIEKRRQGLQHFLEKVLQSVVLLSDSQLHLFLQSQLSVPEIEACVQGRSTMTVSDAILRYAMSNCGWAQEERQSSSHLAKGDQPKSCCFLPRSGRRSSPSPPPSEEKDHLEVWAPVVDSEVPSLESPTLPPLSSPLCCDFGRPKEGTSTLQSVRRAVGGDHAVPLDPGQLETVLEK
Sequence of UniProt P30626 (P30626 whole entry, looked up): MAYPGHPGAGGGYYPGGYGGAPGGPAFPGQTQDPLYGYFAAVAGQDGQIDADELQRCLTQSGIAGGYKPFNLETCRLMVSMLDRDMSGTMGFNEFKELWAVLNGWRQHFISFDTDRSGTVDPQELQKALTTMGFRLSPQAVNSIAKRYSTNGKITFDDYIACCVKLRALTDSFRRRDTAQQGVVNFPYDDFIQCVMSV
Sequence of UniProt Q6XR72 (Q6XR72 whole entry, looked up): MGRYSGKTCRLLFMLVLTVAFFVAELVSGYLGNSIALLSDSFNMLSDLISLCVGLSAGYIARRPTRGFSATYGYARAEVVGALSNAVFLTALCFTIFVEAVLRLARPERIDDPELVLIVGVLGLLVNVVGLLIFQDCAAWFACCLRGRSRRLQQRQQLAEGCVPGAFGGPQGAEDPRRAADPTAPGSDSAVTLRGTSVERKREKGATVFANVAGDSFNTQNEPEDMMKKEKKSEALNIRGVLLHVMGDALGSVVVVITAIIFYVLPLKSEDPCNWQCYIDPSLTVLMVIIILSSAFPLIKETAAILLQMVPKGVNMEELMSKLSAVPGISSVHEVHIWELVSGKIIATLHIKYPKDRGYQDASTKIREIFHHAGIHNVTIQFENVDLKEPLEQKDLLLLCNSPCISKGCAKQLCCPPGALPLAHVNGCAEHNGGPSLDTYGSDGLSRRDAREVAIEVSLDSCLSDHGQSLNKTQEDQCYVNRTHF
Sequence of UniProt P35270 (P35270 whole entry, looked up): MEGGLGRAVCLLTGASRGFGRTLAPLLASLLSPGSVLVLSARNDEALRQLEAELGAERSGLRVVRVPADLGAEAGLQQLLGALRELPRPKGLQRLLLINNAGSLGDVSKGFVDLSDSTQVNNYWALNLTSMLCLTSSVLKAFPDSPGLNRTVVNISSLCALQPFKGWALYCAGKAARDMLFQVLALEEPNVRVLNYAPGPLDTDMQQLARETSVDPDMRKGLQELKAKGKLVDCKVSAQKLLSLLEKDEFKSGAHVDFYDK
Sequence of UniProt P51687 (P51687 whole entry, looked up): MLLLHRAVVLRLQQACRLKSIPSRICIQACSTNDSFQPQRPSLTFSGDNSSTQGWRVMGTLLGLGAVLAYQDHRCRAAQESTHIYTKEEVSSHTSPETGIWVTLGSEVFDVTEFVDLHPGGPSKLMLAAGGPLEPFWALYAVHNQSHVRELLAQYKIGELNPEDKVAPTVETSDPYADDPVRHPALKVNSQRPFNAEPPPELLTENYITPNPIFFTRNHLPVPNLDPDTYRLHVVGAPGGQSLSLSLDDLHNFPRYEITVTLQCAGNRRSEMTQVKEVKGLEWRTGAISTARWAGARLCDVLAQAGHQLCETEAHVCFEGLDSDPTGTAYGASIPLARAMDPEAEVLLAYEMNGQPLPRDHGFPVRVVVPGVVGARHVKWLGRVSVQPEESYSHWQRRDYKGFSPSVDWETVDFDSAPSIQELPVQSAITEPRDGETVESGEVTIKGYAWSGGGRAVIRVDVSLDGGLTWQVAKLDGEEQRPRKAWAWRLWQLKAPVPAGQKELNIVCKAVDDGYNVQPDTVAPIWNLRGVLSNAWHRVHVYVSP
Sequence of UniProt Q9UNL2 (Q9UNL2 whole entry, looked up): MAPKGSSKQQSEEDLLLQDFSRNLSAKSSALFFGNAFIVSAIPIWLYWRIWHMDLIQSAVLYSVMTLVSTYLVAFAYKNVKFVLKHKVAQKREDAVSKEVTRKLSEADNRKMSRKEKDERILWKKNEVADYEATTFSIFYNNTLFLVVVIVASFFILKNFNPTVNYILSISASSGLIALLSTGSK
Sequence of UniProt Q66K14 (Q66K14 whole entry, looked up): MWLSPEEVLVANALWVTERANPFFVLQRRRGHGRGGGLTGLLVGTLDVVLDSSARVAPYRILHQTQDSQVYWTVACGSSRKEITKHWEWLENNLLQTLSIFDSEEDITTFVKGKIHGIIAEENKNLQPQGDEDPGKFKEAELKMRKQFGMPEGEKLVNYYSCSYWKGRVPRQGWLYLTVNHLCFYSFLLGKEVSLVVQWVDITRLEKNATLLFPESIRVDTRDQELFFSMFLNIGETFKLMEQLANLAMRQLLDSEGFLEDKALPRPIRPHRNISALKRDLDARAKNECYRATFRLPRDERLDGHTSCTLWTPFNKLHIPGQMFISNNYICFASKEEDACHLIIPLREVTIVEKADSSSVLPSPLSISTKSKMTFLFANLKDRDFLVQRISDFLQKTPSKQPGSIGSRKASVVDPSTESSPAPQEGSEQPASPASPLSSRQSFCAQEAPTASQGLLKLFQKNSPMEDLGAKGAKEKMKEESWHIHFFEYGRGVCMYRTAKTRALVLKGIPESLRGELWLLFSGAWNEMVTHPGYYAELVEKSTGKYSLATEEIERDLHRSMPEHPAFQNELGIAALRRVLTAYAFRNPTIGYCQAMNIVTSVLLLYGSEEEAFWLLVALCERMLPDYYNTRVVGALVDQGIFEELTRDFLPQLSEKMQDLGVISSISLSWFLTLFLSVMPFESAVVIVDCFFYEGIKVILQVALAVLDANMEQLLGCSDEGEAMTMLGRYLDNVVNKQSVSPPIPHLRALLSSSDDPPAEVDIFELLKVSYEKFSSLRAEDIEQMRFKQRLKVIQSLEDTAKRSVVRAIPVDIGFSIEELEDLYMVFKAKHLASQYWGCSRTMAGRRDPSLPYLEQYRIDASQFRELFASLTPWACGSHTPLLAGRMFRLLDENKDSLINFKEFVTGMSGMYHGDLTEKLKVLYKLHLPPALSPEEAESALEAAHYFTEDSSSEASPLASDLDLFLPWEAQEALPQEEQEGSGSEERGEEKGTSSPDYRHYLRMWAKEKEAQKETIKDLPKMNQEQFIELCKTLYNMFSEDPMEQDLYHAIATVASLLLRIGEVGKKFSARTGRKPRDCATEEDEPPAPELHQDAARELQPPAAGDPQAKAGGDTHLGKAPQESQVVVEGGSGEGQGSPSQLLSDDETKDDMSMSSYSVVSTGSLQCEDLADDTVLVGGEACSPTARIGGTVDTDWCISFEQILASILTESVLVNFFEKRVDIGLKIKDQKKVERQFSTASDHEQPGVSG
Sequence of UniProt Q9BW92 (Q9BW92 whole entry, looked up): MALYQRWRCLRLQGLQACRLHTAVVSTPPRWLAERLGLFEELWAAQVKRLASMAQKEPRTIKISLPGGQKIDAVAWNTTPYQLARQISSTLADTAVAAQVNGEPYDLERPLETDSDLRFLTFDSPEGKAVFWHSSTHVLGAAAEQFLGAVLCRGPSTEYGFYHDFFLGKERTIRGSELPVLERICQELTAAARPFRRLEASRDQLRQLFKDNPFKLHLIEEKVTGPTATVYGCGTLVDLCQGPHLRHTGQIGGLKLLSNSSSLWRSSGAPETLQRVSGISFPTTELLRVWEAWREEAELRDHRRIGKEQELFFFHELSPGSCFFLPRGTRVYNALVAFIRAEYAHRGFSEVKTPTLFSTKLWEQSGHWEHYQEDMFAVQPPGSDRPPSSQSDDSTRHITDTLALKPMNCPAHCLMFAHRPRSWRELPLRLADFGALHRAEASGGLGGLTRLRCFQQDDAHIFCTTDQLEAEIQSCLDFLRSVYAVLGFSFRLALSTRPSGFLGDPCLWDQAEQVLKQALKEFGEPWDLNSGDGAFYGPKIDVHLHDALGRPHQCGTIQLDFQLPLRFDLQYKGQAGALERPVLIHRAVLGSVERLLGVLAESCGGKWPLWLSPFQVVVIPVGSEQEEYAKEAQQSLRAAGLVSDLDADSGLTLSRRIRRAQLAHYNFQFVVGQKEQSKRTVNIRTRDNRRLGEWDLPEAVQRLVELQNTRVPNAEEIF

log2 fold change, inactive:
SUGP1 (UniProt Q8IWZ8) -0.129, TBC1D9B (UniProt Q66K14) -0.059, STARD3NL (UniProt O95772) -0.01, SLC25A4 (UniProt P12235) 0.068, SLC30A10 (UniProt Q6XR72) -0.031, SMC5 (UniProt Q8IY18) 0, SRPRB (UniProt Q9Y5M8) 0.002, SPR (UniProt P35270) 0.064, TANK (UniProt Q92844) 0.081, SLC4A2 (UniProt P04920) -0.174, TMBIM6 isoform 2 (UniProt P55061) -0.027, SLC25A42 (UniProt Q86VD7) 0, SLK isoform 2 (UniProt Q9H2G2) -0.031, TBCD (UniProt Q9BTW9) -0.096, SUPT16H (UniProt Q9Y5B9) -0.359, SUOX (UniProt P51687) -0.047, STK4 (UniProt Q13043) -0.01, TK1 (UniProt P04183) -0.028, SSR3 isoform 2 (UniProt Q9UNL2) -0.108, SRI (UniProt P30626) -0.062, TARS2 (UniProt Q9BW92) -0.041, SNX11 (UniProt Q9Y5W9) -0.135, TATDN2 (UniProt Q93075) -0.136
